Screening data deposited in PubChem BioAssay by National Center for Advancing Translational Sciences (NCATS).
Only some compounds are listed: those with a hit (about 7.5% of all), similar ones and a draw of the others.
Vaccinia Venus = qHTS for Stage-Specific Inhibitors of Vaccinia Orthopoxvirus: Venus Reporter Primary qHTS; 330,000 tested, 0.46% active; Vaccinia virus Venus reporter expression, fluorescence; AID 720580, 2013; Potency, µM (doses to about 36.5 µM), for the others: top-dose activity change, negative = inhibition, hits mostly inhibitors; calls by dose curve; tested in A549 cells; further: potency means the concentration at half of the fitted maximal effect; nearly all actives have a fitted effect of over 30% in size
FMDV antiviral = High Throughput Screening for Foot and Mouth Disease Virus Antivirals | FMDV antiviral cell-based qHTS | Potency, µM (highest dose often 57.9 µM), without a hit: top-dose activity change, negative = inhibition, actives largely listed as inhibitors | 410,000 tested, 1.2% active; calls by dose curve; tested in HEK293T cells; further: read-out not given here; potency means the concentration at half of the fitted maximal effect; nearly all actives have a fitted effect of over 45% in size
FBPA Giardia inh = qHTS Assay for Inhibitors of Fructose-1,6-bisphosphate Aldolase from Giardia Lamblia; A8B2U2; purified Giardia FBPA; Potency, µM (series often up to 59.6 µM), inactives show at the highest dose activity, negative = inhibition, usual class: inhibitors; 290,000 tested, 0.71% active; AID 2451, 2010; further: potency means the concentration at half of the fitted maximal effect; nearly all actives have a fitted effect of over 55% in size
Target sequence (A8B2U2 whole entry, looked up): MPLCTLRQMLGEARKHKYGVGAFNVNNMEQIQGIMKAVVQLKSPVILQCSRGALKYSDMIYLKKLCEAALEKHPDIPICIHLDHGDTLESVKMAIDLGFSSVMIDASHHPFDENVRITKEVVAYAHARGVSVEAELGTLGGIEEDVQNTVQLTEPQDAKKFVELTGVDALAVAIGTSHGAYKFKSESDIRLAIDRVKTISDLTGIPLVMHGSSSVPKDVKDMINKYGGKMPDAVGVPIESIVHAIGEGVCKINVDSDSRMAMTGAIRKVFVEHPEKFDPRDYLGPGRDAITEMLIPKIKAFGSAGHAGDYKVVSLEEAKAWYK
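40 nM FBPA preincubated 10 min at RT with compound (up to 57.5 uM final), then substrate plus GAPDH/TPI/NAD/arsenate coupling and diaphorase/resazurin added. Fluorescence read after 20 min at RT, 525/598 nm.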
HCV inhibitor = qHTS Assay for Inhibitors of Hepatitis C Virus (HCV) | Huh7.5.1 HCVcc-Cre infection, luciferase reporter, 44 h | Potency, µM (titrated, usually from 41.8 µM), without a hit: top-dose activity change, negative = inhibition, actives largely listed as inhibitors | 340,000 tested, 3.4% active; further: potency means the concentration at half of the fitted maximal effect
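Whole-lifecycle infectious HCVcc-Cre system; cells 1,000/well, compound then virus (~0.5 moi) added 4 h after plating, 44 h culture. Luciferase read 15 sec following 15 min substrate incubation, room temp.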
Vaccinia mCherry = qHTS for Stage-Specific Inhibitors of Vaccinia Orthopoxvirus: mCherry Reporter Primary qHTS | Vaccinia virus mCherry reporter infection, fluorescence | AID 720579, 2013 | Potency, µM (series often up to 36.5 µM), without a hit: at the highest dose activity change, negative = inhibition, usual class: inhibitors | 310,000 tested, 0.63% active; calls by dose curve; tested in A549 cells; further: potency means the concentration at half of the fitted maximal effect; nearly all actives have a fitted effect of over 35% in size
HCMV inh = qHTS Assay for inhibitors of the human cytomegalovirus (HCMV); HFF cells, HCMV-luciferase reporter, 72 h; hits give low values; activity change, negative = inhibition, % at 57.5 µM; 410,000 tested, 4.5% active; in the data active means activity change below about -60%; inconclusive means no clear call, values can overlap the other calls; inactive means above about -39%
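After 16 h attachment at 37C, HFF cells received test compound and HCMV-luciferase (1 PFU/cell); reporter luminescence read 72 h later, data normalized against buffer-only and known inhibitor Salinomycin.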
* = called active by the depositor; ! = not confirmed by another sample; [ ] = another dose, or the depositor's remark. Unless noted, the call rests on the fitted dose curve; in most records, active means well fitted curve in the direction sought with a large enough effect; inconclusive means small, poorly fitted or top-dose-only effect, or another doubt; inactive means no such curve, though single readings can be large; an effect the other way counts as inactive or inconclusive. On the % scale 0 is the no-effect control and ±100 the full control effect.

`CN(C)c1cc[n+](CC(=O)N2c3ccccc3Sc3ccccc32)cc1` gave Vaccinia Venus -9%, FMDV antiviral -21%, FBPA Giardia inh 2%, HCV inhibitor -23%, Vaccinia mCherry inactive and HCMV inh -84*.
Screening O=C(/C=C/c1cccc([N+](=O)[O-])c1)NC(=S)Nc1cccc(NC(=O)c2ccccc2Cl)c1 returned Vaccinia Venus -22%, FMDV antiviral inconclusive, FBPA Giardia inh 3%, HCV inhibitor -23%, Vaccinia mCherry -23% and HCMV inh -74*.
`Cc1nc(C)n(CC(=O)NCC2Cc3cc(-c4cccc(OC(F)(F)F)c4)ccc3O2)n1` (stereo not given) gave Vaccinia Venus -6%, FMDV antiviral -21% and Vaccinia mCherry -2%.
`COc1ccc(/C=C/C(=O)c2ccc3c(c2)OCO3)c(OC)c1` gave FMDV antiviral 25%, FBPA Giardia inh -4%, HCV inhibitor -11% and HCMV inh 92.
For Cc1ccc(-c2cc(C(=O)Nc3ccncc3)c3ccccc3n2)cc1 the results were Vaccinia Venus 1%, FMDV antiviral -8%, HCV inhibitor 6%, Vaccinia mCherry -10% and HCMV inh 7.
COc1ccccc1C(=O)NCCn1cc(SCC(=O)Nc2ccccc2F)c2ccccc21 was read as Vaccinia Venus -9%, FMDV antiviral 0%, Vaccinia mCherry -10% and HCMV inh 1.
`Cc1ccc(C(=O)N/N=C\c2ccc([N+](=O)[O-])s2)cn1` gave Vaccinia Venus -26%, FMDV antiviral inconclusive, FBPA Giardia inh 4%, HCV inhibitor -5%, Vaccinia mCherry -3% and HCMV inh inconclusive.
`O=C(CCl)Nc1cn(-c2ccccc2)nc1-c1ccccc1` gave FMDV antiviral 20µM*, FBPA Giardia inh -5%, HCV inhibitor 2.8µM* and HCMV inh -96*.
Screening O=C(CN1C(=O)NC2(CCCC2)C1=O)NNC(=O)c1ccccc1 returned Vaccinia Venus -18%, FMDV antiviral -5%, HCV inhibitor 0%, Vaccinia mCherry inactive and HCMV inh -24.
For CC(C)(C)NS(=O)(=O)c1ccc(CCC(=O)Nc2cc(Cl)ccc2Oc2ccccc2)cc1 the results were Vaccinia Venus inconclusive, FMDV antiviral inconclusive, FBPA Giardia inh -9%, HCV inhibitor 8.9µM*, Vaccinia mCherry inconclusive and HCMV inh 17.
Screening CC(=O)Oc1ccc(-c2ccc(C(=O)OCC(=O)c3c(N)n(C)c(=O)n(C)c3=O)cc2)cc1 returned FMDV antiviral -15%, HCV inhibitor inconclusive and HCMV inh -62*.
Cc1ccc(C)c(N(CC(=O)NC2CCCC2)C(=O)c2cc3cc4cc(C)ccc4nc3s2)c1 was read as Vaccinia Venus -12%, FBPA Giardia inh 6%, HCV inhibitor 22µM*, Vaccinia mCherry -8% and HCMV inh -16.
For CC1=C(C(=O)OCCc2ccccc2)C(c2ccsc2)NC(=O)N1C (stereo not given) the results were FMDV antiviral -20%, FBPA Giardia inh 13%, HCV inhibitor -19% and HCMV inh -67*.
For CC1(C(=O)NCc2cccc3ccccc23)CCN1C(=O)Cc1ccc(-c2ccccc2)cc1 (stereo not given) the results were Vaccinia Venus -17%, FMDV antiviral inconclusive, Vaccinia mCherry 10% and HCMV inh -11.
Screening O=C(CCc1ccccc1)NC(NC(=S)Nc1ccc(Br)cc1)C(Cl)(Cl)Cl (stereo not given) returned Vaccinia Venus inconclusive, FBPA Giardia inh -1%, HCV inhibitor 2µM*, Vaccinia mCherry -23% and HCMV inh -14.
For COc1ccc(NC(=O)C2(C)Cc3c(-c4ccc5c(c4)OCO5)ccnc3O2)cc1 (stereo not given) the results were Vaccinia Venus inconclusive, FMDV antiviral -5%, Vaccinia mCherry -9% and HCMV inh -62*.
For CCNC(=S)Nc1cccc([N+](=O)[O-])c1 the results were FBPA Giardia inh 0% and HCV inhibitor 5%.
Screening COc1ccccc1Nc1cc(C)nc2nc(-c3ccccc3)nn12 returned Vaccinia Venus -17%, FMDV antiviral -4%, Vaccinia mCherry -14% and HCMV inh -86*.
For CCCN(CC(=O)Nc1ccc(Cl)cc1Cl)C(=O)/C=C/c1ccco1 the results were Vaccinia Venus -10%, FMDV antiviral 4%, FBPA Giardia inh 0%, HCV inhibitor inconclusive, Vaccinia mCherry -18% and HCMV inh -66*.
`COc1ccc(Cc2c(-c3ccc(OC)c(OC)c3)nc3c(C)cc(Br)cn23)c(C)c1` gave Vaccinia Venus 1%, FMDV antiviral inconclusive, Vaccinia mCherry inactive and HCMV inh -61*.
Screening CCOCCCn1c(SCC(=O)Nc2cccc(OC)c2)nc2ccccc2c1=O returned Vaccinia Venus -14%, FMDV antiviral -6%, FBPA Giardia inh 2%, HCV inhibitor inconclusive, Vaccinia mCherry inactive and HCMV inh -73*!.
Screening COC(=O)C12CC3(CCC4C5C(C(OCc6ccccc6)C41)C52)OCCO3 (stereo not given) returned FBPA Giardia inh 3%[12.9 µM].
For O=[N+]([O-])c1cccc(-c2n[nH]c(=S)n2Cc2ccccc2)c1 the results were Vaccinia Venus -14%, FMDV antiviral -25%, FBPA Giardia inh 11%, HCV inhibitor 11%, Vaccinia mCherry inactive and HCMV inh -6.
`O=C(COc1ccccc1-c1nc(-c2ccccc2)no1)Nc1ccccc1[N+](=O)[O-]` gave Vaccinia Venus -4%, FMDV antiviral 20%, Vaccinia mCherry -12% and HCMV inh -2.
`Cn1cc(C(=O)c2ccc(Cl)cc2)cc1-c1nc2ccccc2n1C` gave Vaccinia Venus inconclusive, FMDV antiviral 16µM*, FBPA Giardia inh -3%, HCV inhibitor 25µM* and HCMV inh -69*.
Cc1ccc(C)c(NC(=O)c2ccccc2NS(=O)(=O)c2cc([N+](=O)[O-])ccc2C)c1 was read as FMDV antiviral inconclusive, FBPA Giardia inh 18%, HCV inhibitor 8.9µM* and HCMV inh -87*.
Screening O=C(N/N=C/c1ccc[nH]1)c1ccc2c(c1)OCO2 returned Vaccinia Venus -4%, FMDV antiviral 34%, FBPA Giardia inh -20%, HCV inhibitor 13µM*, Vaccinia mCherry -17% and HCMV inh 52.
